Bioassay records (PubChem BioAssay)
KB-V1 MDR tox: qHTS assay for MDR1-selective chemotherapeutics: Primary screen using the drug-selected MDR subline cells KB-V1; Potency, µM (top dose mostly 46.1 µM), usual class: cytotoxic; KB-V1 MDR cells viability, CellTiter-Glo, 72 h; actives 3.4% (n = 400,000); further: potency means the concentration at half of the fitted maximal effect; nearly all actives have a fitted effect of over 60% in size
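KB-V1 MDR subline cells in DMEM (phenol-red free, 10% FBS) exposed to compounds in qHTS concentration series for 72 h at 37 degrees C. Viability read by CellTiter-Glo luminescence; concentration-effect curves fitted after normalization and correction.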
HT1080NT lethal: qHTS for induction of synthetic lethality in tumor cells producing 2HG: qHTS for the HT-1080-NT fibrosarcoma cell line; HT-1080-NT fibrosarcoma viability, CellTiter-Glo ATP luminescence, 48 h; Potency, µM (doses to about 46.1 µM), for inactives: at the highest dose activity, negative = less viability, usual class: cytotoxic; actives 1.6% (n = 360,000); AID 686970, 2013;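 further: NT is the 2HG producing partner of a matched IDH1 knockdown line; potency means the concentration at half of the fitted maximal effect; 0% = DMSO-treated cells and -100% = media-only wells without cells; nearly all actives have a fitted effect of over 55% in size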
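Viability by CellTiter-Glo luminescence after 48 h compound exposure at 37C of HT-1080-NT cells (750/well, RPMI, 5% FBS). % activity scaled between DMSO wells and medium-only wells, then curve-fitted and categorized by curve class.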
KB-3-1 tox: qHTS assay for MDR1-selective chemotherapeutics: Primary screen using the parental adenocarcinoma cell KB-3-1; KB-3-1 viability, CellTiter-Glo ATP luminescence, 72 h; Potency, µM (titrated, usually from 46.1 µM), usual class: cytotoxic; actives 1.4% (n = 400,000); AID 1347075, 2019; further: potency means the concentration at half of the fitted maximal effect; nearly all actives have a fitted effect of over 60% in size
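Parental KB-3-1 adenocarcinoma cells in phenol-red-free DMEM with 10% FBS were pin-treated with compounds at several concentrations, incubated 72 h at 37 °C, and viability read by CellTiter-Glo luminescence; concentration-effect curves were fitted after normalization.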
IL1B secr inh: qHTS for Inhibitors of Inflammasome Signaling: IL-1-beta AlphaLISA Primary Screen | THP-1 LPS/ATP IL-1B secretion, AlphaLISA, 16 h; hits give low values | actives 4.7% (n = 360,000) | AID 743279, 2014 | activity change, % at 57.5 µM; in the data active means activity change below about -50%; inconclusive means mostly about -30% to -49%
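THP-1 cells pretreated 1 hr with compounds (up to 57.5 uM final), then stimulated with LPS (250 ng/mL final) plus ATP (1.25 mM final); secreted IL-1B measured by AlphaLISA after 16 hr, decreased signal indicating inhibition.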
HT1080 IDH1KD tx: qHTS for induction of synthetic lethality in tumor cells producing 2HG: qHTS for the HT-1080-IDH1KD cell line; Potency, µM (titrated, usually from 46.1 µM), inactives show top-dose activity, negative = toxicity, most hits filed as cytotoxic; AID 686971, 2013; HT-1080 IDH1 knockdown viability, ATP luminescence, 48 h; actives 2% (n = 360,000);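 further: potency means the concentration at half of the fitted maximal effect; 0% = DMSO wells and -100% = cell-free medium wells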
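Assay cells: HT-1080 with IDH1 knockdown, 750 per well, RPMI/5% FBS. Exposure: 48 h at 37 °C following 2 h pre-incubation. Read: CellTiter-Glo luminescence; fitted concentration-response, curve class assigned.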
Active calls of the source: *; i = inactive; ? = inconclusive; · = no result given; [ ] = dose if it differs, or a comment. Only some compounds are listed: those with a hit (about 8.8% of all), similar ones and a draw of the others. Unless noted, the call rests on the fitted dose curve; in most records, active means well fitted curve in the direction sought with a large enough effect; inconclusive means small, poorly fitted or top-dose-only effect, or another doubt; inactive means no such curve, though single readings can be large; an effect the other way counts as inactive or inconclusive. Unless noted, on the % scale 0 is the no-effect control and ±100 the full control effect.

SMILES | KB-V1 MDR tox | HT1080NT lethal | KB-3-1 tox | IL1B secr inh | HT1080 IDH1KD tx
O=C(CSc1oc(-c2ccco2)nc1S(=O)(=O)c1ccc(Cl)cc1)Nc1ccc(F)cc1 | ? | · | i | · | ·
COc1ccccc1C(c1c(O)cc(C)n(Cc2ccco2)c1=O)N1CCCCC1 (stereo not given) | i | · | i | · | ·
C=CCN(C(=O)CSc1nc2c(sc3ccccc32)c(=O)n1CCN(CC)CC)c1ccccc1 | i | ? | i | -80* | ?
Cc1[nH]nc(-c2ccc(O)cc2O)c1-c1nc2ccccc2s1 | i | ? | i | -82* | ?
O=C(c1cnn2c1NC(c1ccco1)CC2C(F)(F)F)N1CCN(c2cccc(Cl)c2)CC1 (stereo not given) | ? | 15µM* | ? | -12 | 18µM*
CCOC(=O)CSC1=NC(=O)/C(=C/c2ccc(Br)cc2)S1 | i | ? | i | -64* | ?
COC(=O)c1ccccc1S(=O)(=O)N1CCC(c2nc3ccccc3o2)CC1 | 12µM* | 21% | i | -14 | 4%
Cn1c(=O)c2[nH]c(Cc3cccc4ccccc34)nc2n(C)c1=O | ? | 3% | i | 19 | 2%
CN(C(=O)CSC1=NC2C(N=N1)c1cc(Br)ccc1N2C)C1CCCCC1 (stereo not given) | i | 14% | i | 13 | 9%
O=C(Cn1ncc2c3ccccc3n(Cc3cccc(Cl)c3)c2c1=O)Nc1ccc(F)cc1F | i | · | i | · | ·
O=C(CSc1nc(-c2cccs2)nc2cc(=O)[nH]n12)Nc1cccc(C(F)(F)F)c1 | i | · | i | · | ·
COc1nccnc1NS(=O)(=O)c1ccc(NC(=O)c2ccc(F)cc2)cc1 | i | 7% | i | 2 | -3%
Cc1nn(-c2ccccc2)c(Cl)c1/C=C(\C#N)C(=O)NC(C)C | i | -16% | ? | -102* | -11%
CCCNC(=O)CCC(=O)N1Cc2cccc(OC)c2Oc2ncccc21 | i | · | i | · | ·
COc1ccc(S(=O)(=O)Nc2ccccc2)cc1 | i | -18% | i | 22 | -16%
O=C(CSc1nnnn1-c1ccccc1)N1CCc2ccccc21 | i | 4% | i | 18 | 8%[9.24 µM]
O=C1NC2=C(CCc3ccccc32)C(c2ccc(Br)cc2)N1 (stereo not given) | 21µM* | -2% | i | -5 | -8%
NC(c1csc(Nc2ccc(C(=O)c3ccccc3)cc2)n1)C1CCCCC1 (stereo not given) | i | ? | i | ? | 15µM*
Cc1ccc(NC(=O)c2cc(-c3ccccc3)nn2-c2ccccc2)cc1 | 21µM* | 2% | ? | ? | 0%
CN(C)c1nc(SCC(=O)Nc2ccc(Cl)c(Cl)c2)nc(N2CCOCC2)n1 | ? | -12% | i | -9 | -18%
Cc1nc2ccccc2cc1OCc1ccc(Cl)cc1 | 1.8µM* | -6% | 2.6µM* | ? | -17%
CCCc1ccc(C(=O)NNc2ccccc2F)cc1 | i | ? | i | 2 | 6.5µM*
O=C(NCCCN1CCOCC1)c1cc2c(=O)[nH]c3ccccc3c2s1 | i | 0% | i | -50* | 1%
COc1cccc(/C=N/NC(=O)c2cnccn2)c1O | i | ? | i | 76 | 16µM*
CN(C)S(=O)(=O)c1cc(NC(=O)CSc2nn(-c3ccc(Cl)cc3)c(=S)s2)ccc1Cl | 16µM* | ? | ? | -28 | ?
SMILES | KB-V1 MDR tox | HT1080NT lethal | KB-3-1 tox | IL1B secr inh | HT1080 IDH1KD tx
Cc1ccc(OCC(=O)Nc2ccc3[nH]c(=O)sc3c2)cc1 | i | · | i | · | ·
Cc1onc(-c2ccccc2)c1C(=O)N/N=C/c1cc(Br)c(Br)o1 | i | -12% | ? | -93* | ?
CCOc1ccccc1OCC(=O)Nc1ccc2[nH]c(=O)[nH]c2c1 | 16µM* | -5% | 8.2µM* | 25 | 0%
C#CC[N+](CC)(CC)CC#Cc1ccccc1 | i | 1% | i | 23 | -3%
CC1CCCC(C)N1C(=O)CSc1ccc(-c2ccc3c(c2)OCCO3)nn1 (stereo not given) | i | ? | i | 7 | -8%
Cc1ccc(C)c(NC(=S)c2ccc3ccccc3n2)c1 | i | -9% | ? | -6 | -3%
CCc1ccc(-c2cc(C(=O)N3N=C(C(F)F)CC3(O)C(F)F)c3ccccc3n2)cc1 (stereo not given) | 18µM* | ? | ? | 0 | ?
Cn1cc(CN(CCCN2CCOCC2)C(=S)Nc2cccc(Cl)c2)c2ccccc21 | i | ? | i | -28 | ?
COC1(OC)C(/C=C/c2ccc(C)cc2)C(C#N)(C#N)C1(OC)OC (stereo not given) | i | ? | ? | -120* | ?
O=C(Nc1cccc(F)c1)N1CC=C(n2c(=O)[nH]c3ccccc32)CC1 | i | -8% | i | -59* | -1%
COc1cc(C)c(C(C)C)cc1S(=O)(=O)n1cnc(C)c1 | ? | ? | 5.2µM* | 54 | 9.2µM*
CCn1c(-c2csc3c2CCCC3)n[nH]c1=S | ? | 12% | i | -5 | 13%
COc1cc(F)ccc1CN1CCC(C(=O)Nc2ccc(Oc3ccccc3)nc2)CC1 | ? | ? | ? | -81* | 21µM*
COc1ccc(CNc2ccc3c(c2)ncn3C)cc1OC | ? | 16µM* | ? | 34 | 16µM*
O=C(Cn1c(C(=O)N2CCN(C3CCCCC3)CC2)cc2sccc21)c1ccccc1 | 6.5µM* | ? | ? | ? | ?
CCOC(=O)C1=CCC(c2cc3ccccc3[nH]2)NC1 (stereo not given) | ? | -28% | i | ? | -16%
CC(O)(CC(=O)CC(=O)c1ccccc1)c1ccccc1 (stereo not given) | · | -30% | · | -12 | -26%
N#CCCN(C(=O)CN1CCN(S(=O)(=O)c2ccc3c(c2)OCCO3)CC1)c1ccc(F)cc1 | ? | 5% | i | 1 | -7%
